Experimental data: PubChem BioAssay (NCATS)
Results filed as inconclusive are left out. The source made the active and inactive calls. Calls follow the shape of the dose curve; as a rule, active = well fitted curve in the direction sought with a large enough effect; inconclusive = small, poorly fitted or top-dose-only effect, or another doubt; inactive = no such curve, though single readings can be large; an effect the other way counts as inactive or inconclusive.

Columns and labels:
[1] = molecular target: Tumor susceptibility gene 101 protein (Homo sapiens) (UniProt Q99816); test: qHTS Assay for Iinhibitors of HIV-1 Budding by Blocking the Interaction of PTAP/TSG101: Hit Validation (AID 651600); also: potency is read from the fitted curve at half-maximal effect; nearly all actives have a fitted effect of over 70% in size
Procedure, shortened: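 Measuring PTAP–Tsg101 interaction by FP: protein at 10 uM and fluorescent peptide at 50 nM (final), buffer 10 mM HEPES pH 7.5 with 0.15 M NaCl, 3 mM EDTA, 0.1 mM TCEP, 0.01% Tween 20; 20 min incubation, r.t.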

[2] = molecular target: Rap guanine nucleotide exchange factor 3 (Homo sapiens) (UniProt O95398); test: Counterscreen qHTS for agonist of cAMP-regulated guanine nucleotide exchange factor 3 (EPAC1) (AID 1645889); also: nearly all actives have a fitted effect of over 40% in size
Procedure, shortened: (§1)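 Measured: fluorescence of BODIPY-GDP bound to Rap1B, which falls as exchange proceeds. Conditions include 50 uM competing GDP, 5 and 30 min reads, and a later cAMP challenge for antagonist detection.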

[3] = molecular target: Rap guanine nucleotide exchange factor 3 (Homo sapiens) (UniProt O95398); test: Confirmatory qHTS for antagonist of cAMP-regulated guanine nucleotide exchange factor 3 (EPAC1) (AID 1645880); conditions: EPAC1 Rap1B-BODIPY-GDP exchange, fluorescence; activity, negative = inhibition: at 115 µM (top of the series); also: nearly all actives have a fitted effect of over 55% in size
Procedure, shortened: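 Released BODIPY-GDP fluoresces less than Rap1-bound BODIPY-GDP; the signal is followed at 480/540 nm at 5-min intervals over 30 min, after 5 min at room temperature. Reactions contain 100 nM EPAC1, 250 nM RAP1B-BODIPY-GDP and 50 uM GDP; results are normalized to ATA and DMSO.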

[4] = molecular target: Rap guanine nucleotide exchange factor 3 (Homo sapiens) (UniProt O95398); test: Confirmatory qHTS for agonist of cAMP-regulated guanine nucleotide exchange factor 3 (EPAC1) (AID 1645881); also: nearly all actives have a fitted effect of over 75% in size; also: potency is read from the fitted curve at half-maximal effect
[5] = molecular target: Rap guanine nucleotide exchange factor 4 (Homo sapiens) (UniProt Q8WZA2); test: Confirmatory qHTS for antagonist of cAMP-regulated guanine nucleotide exchange factor 4 (EPAC2) (AID 1645885); also: nearly all actives have a fitted effect of over 25% in size; also: potency is read from the fitted curve at half-maximal effect
[6] = molecular target: Rap guanine nucleotide exchange factor 3 (Homo sapiens) (UniProt O95398); test: Counterscreen qHTS for antagonist of cAMP-regulated guanine nucleotide exchange factor 3 (EPAC1) (AID 1645888)
Procedure, shortened: as §1

Measured: Potency

Sequence of Rap guanine nucleotide exchange factor 4 (Homo sapiens) (Q8WZA2 whole entry, looked up): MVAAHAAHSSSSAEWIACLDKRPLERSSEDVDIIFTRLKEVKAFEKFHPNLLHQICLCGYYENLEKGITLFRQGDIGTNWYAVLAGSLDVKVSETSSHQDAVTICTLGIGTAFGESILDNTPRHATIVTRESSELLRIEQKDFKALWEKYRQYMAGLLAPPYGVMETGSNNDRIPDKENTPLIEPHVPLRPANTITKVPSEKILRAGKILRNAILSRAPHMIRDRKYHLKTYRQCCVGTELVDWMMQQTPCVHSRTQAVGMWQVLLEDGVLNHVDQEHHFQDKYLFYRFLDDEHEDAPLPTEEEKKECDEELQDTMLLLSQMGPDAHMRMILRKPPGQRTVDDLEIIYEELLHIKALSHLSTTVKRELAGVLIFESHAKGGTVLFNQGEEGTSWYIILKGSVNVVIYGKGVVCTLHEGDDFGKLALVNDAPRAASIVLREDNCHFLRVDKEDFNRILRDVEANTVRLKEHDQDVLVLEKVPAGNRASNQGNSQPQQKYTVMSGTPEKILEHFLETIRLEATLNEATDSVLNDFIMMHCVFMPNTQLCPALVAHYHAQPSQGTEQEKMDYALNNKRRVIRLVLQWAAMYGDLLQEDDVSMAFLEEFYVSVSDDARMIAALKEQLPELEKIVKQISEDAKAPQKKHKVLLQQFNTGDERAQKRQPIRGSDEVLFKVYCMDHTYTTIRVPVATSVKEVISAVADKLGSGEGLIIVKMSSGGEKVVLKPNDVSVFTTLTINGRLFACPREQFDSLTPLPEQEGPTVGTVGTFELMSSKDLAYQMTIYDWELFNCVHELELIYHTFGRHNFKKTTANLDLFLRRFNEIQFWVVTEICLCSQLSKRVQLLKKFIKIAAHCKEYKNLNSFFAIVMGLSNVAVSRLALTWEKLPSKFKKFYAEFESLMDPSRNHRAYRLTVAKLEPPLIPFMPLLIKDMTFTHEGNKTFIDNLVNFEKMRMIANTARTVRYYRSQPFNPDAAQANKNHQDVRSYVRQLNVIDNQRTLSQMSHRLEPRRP
Sequence of Rap guanine nucleotide exchange factor 3 (Homo sapiens) (O95398 whole entry, looked up): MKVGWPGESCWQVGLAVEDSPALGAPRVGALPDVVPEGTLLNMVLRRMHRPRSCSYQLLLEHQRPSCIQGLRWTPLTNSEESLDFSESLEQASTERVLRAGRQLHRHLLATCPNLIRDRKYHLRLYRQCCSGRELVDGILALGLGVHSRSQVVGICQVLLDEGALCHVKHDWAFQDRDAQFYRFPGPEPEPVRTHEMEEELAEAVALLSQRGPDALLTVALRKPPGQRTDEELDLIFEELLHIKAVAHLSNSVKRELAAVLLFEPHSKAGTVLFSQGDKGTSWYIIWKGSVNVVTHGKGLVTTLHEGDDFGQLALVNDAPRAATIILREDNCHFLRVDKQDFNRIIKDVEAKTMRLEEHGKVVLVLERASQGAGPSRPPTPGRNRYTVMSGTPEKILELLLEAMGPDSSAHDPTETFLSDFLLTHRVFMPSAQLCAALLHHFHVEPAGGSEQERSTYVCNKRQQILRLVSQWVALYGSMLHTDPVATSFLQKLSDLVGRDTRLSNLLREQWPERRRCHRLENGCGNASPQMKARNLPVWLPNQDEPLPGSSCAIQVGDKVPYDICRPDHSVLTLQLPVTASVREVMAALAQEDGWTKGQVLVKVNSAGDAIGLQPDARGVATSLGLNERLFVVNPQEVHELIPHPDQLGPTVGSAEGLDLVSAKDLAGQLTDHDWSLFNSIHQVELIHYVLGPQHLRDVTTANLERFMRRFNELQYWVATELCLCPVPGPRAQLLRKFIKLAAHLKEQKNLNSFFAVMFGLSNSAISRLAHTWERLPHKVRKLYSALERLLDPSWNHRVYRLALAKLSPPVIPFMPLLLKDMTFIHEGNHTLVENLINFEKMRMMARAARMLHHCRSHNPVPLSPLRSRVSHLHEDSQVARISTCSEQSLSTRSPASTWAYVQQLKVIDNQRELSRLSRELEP
Sequence of Tumor susceptibility gene 101 protein (Homo sapiens) (Q99816 whole entry, looked up): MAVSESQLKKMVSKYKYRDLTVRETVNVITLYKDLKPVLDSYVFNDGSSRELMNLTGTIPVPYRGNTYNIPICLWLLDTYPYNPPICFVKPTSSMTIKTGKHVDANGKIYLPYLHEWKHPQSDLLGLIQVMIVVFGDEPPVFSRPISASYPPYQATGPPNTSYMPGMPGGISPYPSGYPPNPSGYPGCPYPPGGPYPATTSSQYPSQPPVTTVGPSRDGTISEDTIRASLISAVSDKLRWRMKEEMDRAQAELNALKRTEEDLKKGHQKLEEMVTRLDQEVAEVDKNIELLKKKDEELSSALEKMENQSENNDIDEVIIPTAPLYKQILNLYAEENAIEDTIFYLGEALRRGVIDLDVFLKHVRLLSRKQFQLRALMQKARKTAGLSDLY

Oc1ccc2ccccc2c1-c1sc(Nc2ccccc2)n[n+]1-c1ccc(F)cc1
inactive: [2]
active: [1] 10.3 µM

Cc1ccc(NC(=O)N2CC3CCCN3c3ccccc32)cc1Cl (configuration not stated)
inactive: [3] | [4] | [5] | [6]

CCOc1ccc(NC(=O)CSc2nc(-c3cccc(Cl)c3)nc3c2Cc2c(CO)cnc(C)c2O3)cc1
inactive: [3] | [4] | [5] | [6]

Cc1ccc(CNC(=O)CN(c2cc(C)cc(C)c2)S(=O)(=O)c2c(C)[nH]c(=O)[nH]c2=O)cc1
inactive: [3] | [4] | [5] | [6]

Cc1ccc(CNc2cc(C)nc3nc(-c4ccc(C)cc4)nn23)cc1
inactive: [3] | [4] | [5] | [6]

CC(=O)c1cccc(NC(=O)Cn2cc(C(=O)c3cccc(Cl)c3)c(=O)c3ccc(C)nc32)c1
inactive: [3] | [4] | [5] inactive [at 12.7 µM] | [6]

N#CC(C#N)=C1C=C2C=C(N3CCOCC3)CCC2CC1 (configuration not stated)
inactive: [3] | [6]
active: [4] 44.7 µM | [5] 37.9 µM

COc1cc2c(cc1OC)C(c1cccc(Cl)c1)CC(=O)N2 (configuration not stated)
inactive: [3] | [4] | [5] | [6]

O=c1onc(-c2ccccc2)n1-c1cc(Cl)cc(Cl)c1
not listed: [1]
inactive: all other assays above

COc1ccc(C(=O)c2oc3ccccc3c2NC(=O)c2cc(=O)c3ccc(C)cc3o2)cc1Cl
inactive: [3] | [4] | [5] inactive [at 12.7 µM] | [6]

CCOc1ccccc1NC(=O)c1ccccc1-c1ccccc1
inactive: [3] | [4] | [5] | [6]

O=S(=O)(Nc1ccccc1N1CCCCC1)c1ccccc1
inactive: [3] | [4] | [5] | [6]

O=S(=O)(Nc1ccccc1N1CCCCC1)c1cccs1
inactive: [3] | [4] | [6]
active: [5] 19 µM

CCOc1ccc(-n2cnc3scc(-c4ccc(OC)c(OC)c4)c3c2=O)cc1
inactive: [3] | [4] | [5] | [6]

COCc1ccccc1C1=CC(=O)C[C@H](c2ccc(F)cc2)C1
inactive: [3] | [4] | [5] | [6]

COCCOC(=O)c1c(-c2ccccc2)c(-c2ccccc2)nn(C)c1=O
inactive: [3] | [4] | [5] | [6]

COc1ccc(-n2c(O)c(/C=N/NS(=O)(=O)c3cc(C)ccc3C)c3ccccc3c2=O)cc1OC
inactive: [3] | [4] | [6]
active: [5] 33.8 µM
